Measured values published in PubChem BioAssay AID1159580 (chemical genetic matrix, 2015).
About 2,000 (36%) of roughly 5,500 compounds were called active. Roughly 18% stayed inconclusive and do not appear here. Cut-off read from the data, not from the text of the source: active = normalized growth mostly below about 0.91 (no sharp cut-off); inconclusive = no clear call, values can overlap the other calls; inactive = mostly above about 0.92. The list shows a part of the results.

Assay: chemical genetic growth profiling, strain panel (AID 1159580);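 note: tested at 20 µM; growth read once vehicle control cultures reached saturation at 30 °C; 1 = growth at the plate median or of vehicle wells; lower values mean less growth of the strain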
Settings: growth OD
[1] = S. cerevisiae deletion strains, locus YHR030C, strain SLT2, hits give low values
[2] = S. cerevisiae deletion strains, locus YJL095W, strain BCK1, hits give low values

Measured: normalized growth

C=Cc1c(C)c2cc3nc(c4c5[nH]c(cc6nc(cc1[nH]2)C(C)=C6CC)c(C)c5C(=O)[C@@H]4C(=O)OC)[C@@H](CCC(=O)OC/C=C(\C)CCCC(C)CCCC(C)CCCC(C)C)[C@@H]3C (some centres undefined)
inactive: [1] 0.987 | S. cerevisiae deletion strains, locus YHR079C, strain IRE1, hits give low values 0.972 | [2] 0.978 | S. cerevisiae deletion strains, locus YJR066W, strain TOR1, hits give low values 0.934 | S. cerevisiae deletion strains, locus YLR113W, strain HOG1, hits give low values 0.957 | S. cerevisiae deletion strains, locus YNL183C, strain NPR1, hits give low values 0.935 | S. cerevisiae deletion strains, locus YOR231W, strain MKK1, hits give low values 0.954 | S. cerevisiae deletion strains, locus YPL256C, strain CLN2, hits give low values 0.965

CCC(C)C(=O)O[C@H]1[C@H](O)C2C(CN3CC(C)CCC3[C@@]2(C)O)C2C[C@]34O[C@]5(O)C(OC(=O)C(C)(O)C(C)O)CC[C@@]3(C)C5C(OC(C)=O)[C@@H](OC(C)=O)C4[C@@]21O (some centres undefined)
inactive: S. cerevisiae deletion strains, locus YAL013W, strain DEP1, hits give low values 1.01 | S. cerevisiae deletion strains, locus YBR021W, strain FUR4, hits give low values 0.996 | S. cerevisiae deletion strains, locus YBR229C, strain ROT2, hits give low values 1 | S. cerevisiae deletion strains, locus YCL029C, strain bik1, hits give low values 1 | S. cerevisiae deletion strains, locus YDL035C, strain GPR1, hits give low values 1.02 | S. cerevisiae deletion strains, locus YDL074C, strain BRE1, hits give low values 1.01 | S. cerevisiae deletion strains, locus YDL101C, strain DUN1, hits give low values 1.01 | S. cerevisiae deletion strains, locus YDL134C, strain PPH21, hits give low values 1.01 | S. cerevisiae deletion strains, locus YDL185W, strain tfp1, hits give low values 0.999 | S. cerevisiae deletion strains, locus YDL192W, strain arf1, hits give low values 1 | S. cerevisiae deletion strains, locus YDR101C, strain arx1, hits give low values 0.986 | S. cerevisiae deletion strains, locus YDR150W, strain NUM1, hits give low values 1.01 | S. cerevisiae deletion strains, locus YDR162C, strain NBP2, hits give low values 1.01 | S. cerevisiae deletion strains, locus YDR318W, strain mcm21, hits give low values 0.998 | S. cerevisiae deletion strains, locus YDR388W, hits give low values 1 | S. cerevisiae deletion strains, locus YDR502C, strain sam2, hits give low values 0.996 | S. cerevisiae deletion strains, locus YEL061C, strain CIN8, hits give low values 1.01 | S. cerevisiae deletion strains, locus YER110C, hits give low values 0.994 | S. cerevisiae deletion strains, locus YER155C, strain BEM2, hits give low values 1 | S. cerevisiae deletion strains, locus YER167W, strain BCK2, hits give low values 1.07 | S. cerevisiae deletion strains, locus YGL078C, strain dbp3, hits give low values 1 | S. cerevisiae deletion strains, locus YGL086W, strain mad1, hits give low values 1 | S. cerevisiae deletion strains, locus YGL248W, strain PDE1, hits give low values 1.01 | S. cerevisiae deletion strains, locus YGR078C, strain PAC10, hits give low values 1.01 | S. cerevisiae deletion strains, locus YGR135W, strain pre9, hits give low values 0.997 | S. cerevisiae deletion strains, locus YGR229C, strain SMI1, hits give low values 1.03 | S. cerevisiae deletion strains, locus YGR252W, strain gcn5, hits give low values 1.01 | [1] 1 | S. cerevisiae deletion strains, locus YHR079C, strain IRE1 (second series), hits give low values 0.998 | S. cerevisiae deletion strains, locus YHR094C, strain hxt1, hits give low values 1 | S. cerevisiae deletion strains, locus YHR129C, strain ARP1, hits give low values 1 | S. cerevisiae deletion strains, locus YHR200W, strain rpn10, hits give low values 1 | S. cerevisiae deletion strains, locus YIL066C, strain RNR3, hits give low values 1.01 | S. cerevisiae deletion strains, locus YIL073C, strain SPO22, hits give low values 1.02 | S. cerevisiae deletion strains, locus YIL125W, strain kgd1, hits give low values 1.01 | S. cerevisiae deletion strains, locus YIR030C, strain dcg1, hits give low values 0.991 | [2] 0.994 | S. cerevisiae deletion strains, locus YJL134W, strain LCB3, hits give low values 1.01 | S. cerevisiae deletion strains, locus YJL168C, strain set2, hits give low values 1 | S. cerevisiae deletion strains, locus YJL187C, strain SWE1 (second series), hits give low values 1.01 | S. cerevisiae deletion strains, locus YJR043C, strain POL32, hits give low values 0.984 | S. cerevisiae deletion strains, locus YJR075W, strain HOC1, hits give low values 1.01 | S. cerevisiae deletion strains, locus YKL009W, strain mrt4, hits give low values 1 | S. cerevisiae deletion strains, locus YKL068W, hits give low values 1.01 | S. cerevisiae deletion strains, locus YKL085W, strain MDH1 (second series), hits give low values 1 | S. cerevisiae deletion strains, locus YKL085W, strain MDH1, hits give low values 1 | S. cerevisiae deletion strains, locus YKL190W, strain CNB1, hits give low values 1.01 | S. cerevisiae deletion strains, locus YKR001C, strain vps1, hits give low values 0.98 | S. cerevisiae deletion strains, locus YLR039C, strain RIC1, hits give low values 1 | S. cerevisiae deletion strains, locus YLR058C, strain SHM2, hits give low values 1.01 | S. cerevisiae deletion strains, locus YLR102C, strain apc9, hits give low values 1 | S. cerevisiae deletion strains, locus YLR262C, strain YPT6, hits give low values 0.996 | S. cerevisiae deletion strains, locus YLR268W, strain sec22, hits give low values 0.981 | S. cerevisiae deletion strains, locus YLR330W, strain CHS5, hits give low values 1.02 | S. cerevisiae deletion strains, locus YLR342W, strain FKS1 (second series), hits give low values 1 | S. cerevisiae deletion strains, locus YLR371W, strain rom2, hits give low values 1 | S. cerevisiae deletion strains, locus YLR418C, strain cdc73, hits give low values 1 | S. cerevisiae deletion strains, locus YML016C, strain PPZ1, hits give low values 1 | S. cerevisiae deletion strains, locus YML032C, strain rad52, hits give low values 0.991 | S. cerevisiae deletion strains, locus YML124C, strain tub3, hits give low values 0.996 | S. cerevisiae deletion strains, locus YMR078C, strain ctf18, hits give low values 1.01 | S. cerevisiae deletion strains, locus YMR223W, strain ubp8, hits give low values 0.999 | S. cerevisiae deletion strains, locus YMR263W, strain SAP30, hits give low values 1 | S. cerevisiae deletion strains, locus YMR307W, strain GAS1, hits give low values 0.987 | S. cerevisiae deletion strains, locus YNL067W, strain RPL9B, hits give low values 1 | S. cerevisiae deletion strains, locus YNL128W, strain TEP1, hits give low values 1.02 | S. cerevisiae deletion strains, locus YNL153C, strain GIM3, hits give low values 0.996 | S. cerevisiae deletion strains, locus YNL233W, strain BNI4, hits give low values 1.01 | S. cerevisiae deletion strains, locus YNL250W, strain rad50, hits give low values 0.99 | S. cerevisiae deletion strains, locus YNL271C, strain bni1, hits give low values 0.992 | S. cerevisiae deletion strains, locus YNL298W, strain CLA4, hits give low values 0.986 | S. cerevisiae deletion strains, locus YNL307C, strain MCK1, hits give low values 1.01 | S. cerevisiae deletion strains, locus YNL322C, strain KRE1, hits give low values 1.01 | S. cerevisiae deletion strains, locus YNR052C, strain pop2, hits give low values 1 | S. cerevisiae deletion strains, locus YOL006C, strain TOP1, hits give low values 1.02 | S. cerevisiae deletion strains, locus YOL012C, strain htz1 0.933 | S. cerevisiae deletion strains, locus YOL147C, strain pex11, hits give low values 0.996 | S. cerevisiae deletion strains, locus YOR061W, strain CKA2, hits give low values 1.01 | S. cerevisiae deletion strains, locus YOR069W, strain VPS5, hits give low values 1.01 | S. cerevisiae deletion strains, locus YOR136W, strain idh2, hits give low values 1 | S. cerevisiae deletion strains, locus YOR144C, strain elg1, hits give low values 0.996 | S. cerevisiae deletion strains, locus YOR184W, strain ser1, hits give low values 1.02 | S. cerevisiae deletion strains, locus YOR316C, strain cot1, hits give low values 1 | S. cerevisiae deletion strains, locus YPL055C, strain LGE1, hits give low values 1.03 | S. cerevisiae deletion strains, locus YPL241C, strain CIN2, hits give low values 1.01 | S. cerevisiae deletion strains, locus YPR119W, strain clb2, hits give low values 1 | S. cerevisiae deletion strains, locus YPR141C, strain kar3, hits give low values 0.996 | S. cerevisiae deletion strains, locus YPR163C, strain tif3, hits give low values 0.996 | S. cerevisiae deletion strains, locus YPR167C, strain met16, hits give low values 1.01 | S. cerevisiae deletion strains, strain wtn01, hits give low values 0.997 | S. cerevisiae strains, strain wild type, hits give low values 1.01
